# Source: article PMC11062922 (Nature Chemical Biology, 2023)
# Read-outs that look alike come from different tables or passages of the source.
# What was measured:
# Parameters in all cases: species or system human, MV4-11 + K-562 + COLO205 + SK-N-BE2 + OVCAR-8
# ACVR1B = conditions: read-out: apparent Kd; compound concentrations:100 nM and 1000 nM (sheet 'Samples'); n = 1
# NQO2 = conditions: read-out: apparent Kd; compound concentrations:100 nM and 1000 nM (sheet 'Samples'); n = 1
# TGFBR1 = conditions: read-out: apparent Kd; compound concentrations:100 nM and 1000 nM (sheet 'Samples'); n = 1
# TGFBR2 = conditions: read-out: apparent Kd; compound concentrations:100 nM and 1000 nM (sheet 'Samples'); n = 1
# TNIK = conditions: read-out: apparent Kd; compound concentrations:100 nM and 1000 nM (sheet 'Samples'); n = 1
# ADCK1 = conditions: read-out: apparent Kd; compound concentrations: 100 nM and 1000 nM (sheet 'Samples'), CATDS: 4.1233669692049897E-2; n = 1
# AKT1 = conditions: read-out: apparent Kd, compound concentrations: 100 nM and 1000 nM (sheet 'Samples'), n = 1
# AKT2 = conditions: read-out: apparent Kd; compound concentrations: 100 nM and 1000 nM (sheet 'Samples'), CATDS: 4.9283792774051899E-2; n = 1
# BTK = conditions: read-out: apparent Kd; compound concentrations: 100 nM and 1000 nM (sheet 'Samples'), CATDS: 5.4009737115297697E-2; n = 1
# CDC42BPG = conditions: read-out: apparent Kd; compound concentrations: 100 nM and 1000 nM (sheet 'Samples'), CATDS: 4.9090451053861402E-2; n = 1
# CSNK1A1 = conditions: read-out: apparent Kd; compound concentrations: 100 nM and 1000 nM (sheet 'Samples'), CATDS: 4.23666657347909E-2; n = 1
# CSNK1E = conditions: read-out: apparent Kd; compound concentrations: 100 nM and 1000 nM (sheet 'Samples'), CATDS: 3.8720748933532501E-2; n = 1
# CSNK1G3 = conditions: read-out: apparent Kd; compound concentrations: 100 nM and 1000 nM (sheet 'Samples'), CATDS: 4.2624276708998099E-2; n = 1
# IARS = conditions: read-out: apparent Kd; compound concentrations: 100 nM and 1000 nM (sheet 'Samples'), CATDS: 4.0140361212157798E-2; n = 1
# MAPK14 = conditions: read-out: apparent Kd; compound concentrations: 100 nM and 1000 nM (sheet 'Samples'), CATDS: 5.21130062125853E-2; n = 1
# OPA1 = conditions: read-out: apparent Kd; compound concentrations: 100 nM and 1000 nM (sheet 'Samples'), CATDS: 4.7870015182345502E-2; n = 1
# PIK3CD = conditions: read-out: apparent Kd; compound concentrations: 100 nM and 1000 nM (sheet 'Samples'), CATDS: 0.15137185396719799; n = 1
# PIM1 = conditions: read-out: apparent Kd; compound concentrations: 100 nM and 1000 nM (sheet 'Samples'), CATDS: 5.1032643222322503E-2; n = 1
# PIM2 = conditions: read-out: apparent Kd; compound concentrations: 100 nM and 1000 nM (sheet 'Samples'), CATDS: 0.19635235530270301; n = 1
# RAB14 = conditions: read-out: apparent Kd; compound concentrations: 100 nM and 1000 nM (sheet 'Samples'), CATDS: 4.5308660485802198E-2; n = 1
# RPS6KA3 = conditions: read-out: apparent Kd; compound concentrations: 100 nM and 1000 nM (sheet 'Samples'), CATDS: 4.2284934101133903E-2; n = 1
# RPS6KA6 = conditions: read-out: apparent Kd; compound concentrations: 100 nM and 1000 nM (sheet 'Samples'), CATDS: 6.3682849838720093E-2; n = 1
# SRC = conditions: read-out: apparent Kd; compound concentrations: 100 nM and 1000 nM (sheet 'Samples'), CATDS: 4.8588200967613397E-2; n = 1
# STK3 = conditions: read-out: apparent Kd; compound concentrations: 100 nM and 1000 nM (sheet 'Samples'), CATDS: 4.1174689810954603E-2; n = 1
# TAOK1 = conditions: read-out: apparent Kd; compound concentrations: 100 nM and 1000 nM (sheet 'Samples'), CATDS: 5.56620194527895E-2; n = 1
# ADCK3 = conditions: read-out: apparent Kd, compound concentrations: 100 nM and 1000 nM (sheet 'Samples'), n = 1
# BRAF = conditions: read-out: apparent Kd; compound concentrations: 100 nM and 1000 nM (sheet 'Samples'), CATDS: 0.639948734699749; n = 1
# MAP2K5 = conditions: read-out: apparent Kd; compound concentrations: 100 nM and 1000 nM (sheet 'Samples'), CATDS: 0.203043275988008; n = 1
# PTK6 = conditions: read-out: apparent Kd; compound concentrations: 100 nM and 1000 nM (sheet 'Samples'), CATDS: 0.17376653089903399; n = 1
# RIPK3 = conditions: read-out: apparent Kd; compound concentrations: 100 nM and 1000 nM (sheet 'Samples'), CATDS: 9.1073681697651607E-2; n = 1
# TESK1 = conditions: read-out: apparent Kd; compound concentrations: 100 nM and 1000 nM (sheet 'Samples'), CATDS: 9.2639666275084007E-2; n = 1
# ZAK = conditions: read-out: apparent Kd; compound concentrations: 100 nM and 1000 nM (sheet 'Samples'), CATDS: 0.21269926478279999; n = 1
# AKT3 = conditions: read-out: apparent Kd; compound concentrations: 100 nM and 1000 nM (sheet 'Samples'), CATDS: 0.236310491034597; n = 1
# CDK13 = conditions: read-out: apparent Kd; compound concentrations: 100 nM and 1000 nM (sheet 'Samples'), CATDS: 0.20413342280503199; n = 1
# NQO1 = conditions: read-out: apparent Kd; compound concentrations: 100 nM and 1000 nM (sheet 'Samples'), CATDS: 0.22110563940730901; n = 1
compound,measurement,setting,value
COc1ccc(-c2cc(-c3c[nH]nc3-c3ccccn3)ccn2)cc1 [GW679410X],potency estimated from few doses,ACVR1B,686 nM
same,potency estimated from few doses,NQO2,168 nM
same,potency estimated from few doses,TGFBR1,170 nM
same,potency estimated from few doses,TGFBR2,1290 nM
same,potency estimated from few doses,TNIK,1140 nM
COc1cccc(C2=C(c3cn(C)c4ccc(Cl)cc34)C(=O)NC2=O)c1 [RO3300230-000],potency estimated from few doses,ADCK1,1860 nM
same,potency estimated from few doses,AKT1; CATDS: 4.32167355318668E-2,1650 nM
same,potency estimated from few doses,AKT2,1210 nM
same,potency estimated from few doses,BTK,993 nM
same,potency estimated from few doses,CDC42BPG,1220 nM
same,potency estimated from few doses,CSNK1A1,1730 nM
same,potency estimated from few doses,CSNK1E,2230 nM
same,potency estimated from few doses,CSNK1G3,1710 nM
same,potency estimated from few doses,IARS,2010 nM
same,potency estimated from few doses,MAPK14,1070 nM
same,potency estimated from few doses,OPA1,1290 nM
same,potency estimated from few doses,PIK3CD,189 nM
same,potency estimated from few doses,PIM1,1120 nM
same,potency estimated from few doses,PIM2,133 nM
same,potency estimated from few doses,RAB14,1460 nM
same,potency estimated from few doses,RPS6KA3,1740 nM
same,potency estimated from few doses,RPS6KA6,723 nM
same,potency estimated from few doses,SRC,1250 nM
same,potency estimated from few doses,STK3,1870 nM
same,potency estimated from few doses,TAOK1,935 nM
CCCS(=O)(=O)Nc1ccc(F)c(-n2cc(-c3cncc(OC)c3)nn2)c1F [BI00865461],potency estimated from few doses,ADCK3; CATDS: 9.7263378995511504E-2,1210 nM
same,potency estimated from few doses,BRAF,7.45 nM
same,potency estimated from few doses,MAP2K5,70.4 nM
same,potency estimated from few doses,PTK6,108 nM
same,potency estimated from few doses,RIPK3,1790 nM
same,potency estimated from few doses,TESK1,1610 nM
same,potency estimated from few doses,ZAK,62.5 nM
Cc1ccc(C)c(NC(=O)NC2CCN(c3ccnc(Nc4ccc(F)cc4)n3)C2)c1 (centres unmarked) [GSK1379720A],potency estimated from few doses,ADCK3; CATDS: 0.42611261301479197,388 nM
same,potency estimated from few doses,AKT3,1130 nM
same,potency estimated from few doses,CDK13,1630 nM
same,potency estimated from few doses,NQO1,1330 nM
FC(F)(F)c1ccc(-c2nn3ncccc3c2-c2ccnc(Nc3ccc(Cl)c(C(F)(F)F)c3)n2)cc1 [GW829350X],potency estimated from few doses,ADCK3; CATDS: 0.67916876553854699,727 nM
same,potency estimated from few doses,AKT1; CATDS: 0.39563035574495098,2350 nM
